# Measured values reported in PubChem BioAssay (NCATS).
# Inconclusive results are not listed. Values without a mark were called inactive. Calls of active or inactive are those of the source. Calls come from the whole dose curve; as a rule, active = well fitted cell-killing curve with a large enough effect; inconclusive = small, poorly fitted or top-dose-only effect, or effect the other way; inactive = no such curve, though single readings can be large or run the other way.
# Tests used:
# [1] = Quantitative High-Throughput drug screen in 47 multiple myeloma cell lines against the NCATS MIPE library collection: OPM1_PLB cell viability assay (AID 1918989); note: nearly all actives have a fitted effect of over 40% in size
# Procedure, shortened: (§1)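 Plated at 500 cells per well, myeloma lines received MIPE 4.0 compounds by pin tool. Following 48 h culture at 37 °C, CellTiter-Glo luminescence gave viability relative to DMSO and media-only controls.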
# [2] = Quantitative High-Throughput drug screen in 47 multiple myeloma cell lines against the NCATS MIPE library collection: SKMM1_PLB cell viability assay (AID 1919863); settings: SKMM1 myeloma viability, CellTiter-Glo ATP, 48 h; viability: active compounds read low; note: nearly all actives have a fitted effect of over 35% in size
# Procedure, shortened: as §1
# [3] = Quantitative High-Throughput drug screen in 47 multiple myeloma cell lines against the NCATS MIPE library collection: XG6_PLB cell viability assay (AID 1919865); note: nearly all actives have a fitted effect of over 40% in size
# Procedure, shortened: as §1
# [4] = Quantitative High-Throughput drug screen in 47 multiple myeloma cell lines against the NCATS MIPE library collection: XG1_PLB cell viability assay (AID 1919866); note: nearly all actives have a fitted effect of over 35% in size
# Procedure, shortened: as §1
# [5] = Quantitative High-Throughput drug screen in 47 multiple myeloma cell lines against the NCATS MIPE library collection: VP6_DJ cell viability assay (AID 1919867); note: nearly all actives have a fitted effect of over 40% in size
# Procedure, shortened: as §1
# [6] = Quantitative High-Throughput drug screen in 47 multiple myeloma cell lines against the NCATS MIPE library collection: PE2_PLB cell viability assay (AID 1919869); note: nearly all actives have a fitted effect of over 35% in size
# Procedure, shortened: as §1
# [7] = Quantitative High-Throughput drug screen in 47 multiple myeloma cell lines against the NCATS MIPE library collection: PCM6_Riken cell viability assay (AID 1919870); note: nearly all actives have a fitted effect of over 30% in size
# Procedure, shortened: as §1
# [8] = Quantitative High-Throughput drug screen in 47 multiple myeloma cell lines against the NCATS MIPE library collection: U266_ATCC cell viability assay (AID 1919864); note: nearly all actives have a fitted effect of over 35% in size;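 for viability (% of DMSO control): 0% = media-only wells without cells and 100% = DMSO-only wells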
# Procedure, shortened: as §1
# [9] = Quantitative High-Throughput drug screen in 47 multiple myeloma cell lines against the NCATS MIPE library collection: UTMC2_PLB cell viability assay (AID 1919868); settings: CellTiter-Glo ATP luminescence, 48 h; viability (% of DMSO control): at 45.8 µM (top of the series); note: nearly all actives have a fitted effect of over 55% in size
# Procedure, shortened: as §1
# Potency is the fitted concentration of half-maximal effect.
compound,measurement,setting,value
NC(=O)C1CCCc2c1[nH]c1ccc(Cl)cc21 (stereo not drawn),Potency,[1],4.69 µM (active)
same,viability,[2],110%
same,Potency,[3],20.9 µM (active)
same,Potency,[4],16.6 µM (active)
same,Potency,[5],3.32 µM (active)
same,Potency,[6],16.6 µM (active)
same,Potency,[7],16.6 µM (active)
OCCC#Cc1nc(-c2ccc(F)cc2)c(-c2ccncc2)n1CCCc1ccccc1,Potency,[1],18.7 µM (active)
same,viability,[2],114%
same,Potency,[8],inactive
same,Potency,[4],18.7 µM (active)
same,Potency,[6],20.9 µM (active)
same,Potency,[7],23.5 µM (active)
Cc1ccccc1C(OCCN(C)C)c1ccccc1 (stereo not drawn),Potency,[1],inactive
same,Potency,[8],inactive
same,Potency,[4],inactive
same,Potency,[6],inactive
N#Cc1ccc(C(c2ccc(C#N)cc2)n2cncn2)cc1,Potency,[1],16.6 µM (active)
same,Potency,[2],6.62 µM (active)
same,Potency,[8],16.6 µM (active)
same,Potency,[5],16.6 µM (active)
same,Potency,[6],inactive
CCOc1cc(C=C2C(=O)N(c3ccccc3)N=C2C)cc(Cl)c1OCC(=O)OC,Potency,[1],23.5 µM (active)
same,viability,[2],106%
same,Potency,[7],16.6 µM (active)
Cc1c(C)c2c(c(C)c1O)CCC(C)(COc1ccc(CC3SC(=O)NC3=O)cc1)O2 (stereo not drawn),Potency,[1],inactive
same,viability,[2],114%
same,Potency,[8],inactive
same,Potency,[4],inactive
same,Potency,[5],inactive
same,Potency,[6],20.9 µM (active)
Cn1cnc([N+](=O)[O-])c1Sc1ncnc2nc[nH]c12,Potency,[1],4.69 µM (active)
same,Potency,[8],10.5 µM (active)
same,Potency,[4],5.26 µM (active)
same,Potency,[9],5.26 µM (active)
same,Potency,[6],14.8 µM (active)
O=C1CCC(N2C(=O)c3ccccc3C2=O)C(=O)N1 (stereo not drawn),Potency,[1],inactive
same,Potency,[2],23.5 µM (active)
same,Potency,[8],18.7 µM (active)
same,Potency,[3],inactive
same,Potency,[4],3.72 µM (active)
same,Potency,[6],inactive
CS(=O)(=O)c1ccc(C(=O)Nc2ccc(Cl)c(-c3ccccn3)c2)c(Cl)c1,Potency,[1],18.7 µM (active)
same,viability,[2],129%
same,Potency,[4],1.66 µM (active)
O=C(O)[C@@H](c1ccc(OCc2ccc3ccccc3n2)cc1)C1CCCC1,Potency,[1],inactive
same,viability,[2],106%
same,Potency,[8],inactive
same,Potency,[4],5.26 µM (active)
same,Potency,[6],inactive
CCC(C)N(C)C(=O)c1cc2ccccc2c(-c2ccccc2Cl)n1 (stereo not drawn),Potency,[1],inactive
same,Potency,[3],8.33 µM (active)
same,Potency,[4],5.26 µM (active)
same,Potency,[5],6.62 µM (active)
O=NN(CCCl)C(=O)NCCCl,Potency,[1],inactive
same,viability,[2],118%
same,Potency,[3],inactive
same,Potency,[4],inactive
same,Potency,[6],inactive
same,Potency,[7],inactive
CC(C)OC(=O)C1=CN(C(=O)c2ccc(F)c(F)c2)CC(C)(C)c2c1[nH]c1ccccc21,Potency,[1],inactive
same,viability,[2],104%
same,Potency,[3],inactive
same,Potency,[4],inactive
same,Potency,[5],1.87 µM (active)
same,Potency,[6],inactive
same,Potency,[7],inactive
O=C(c1cc(Cc2n[nH]c(=O)c3ccccc23)ccc1F)N1CCN(C(=O)C2CC2)CC1,Potency,[1],inactive
same,viability,[2],93.3%
same,Potency,[3],13.2 µM (active)
same,Potency,[6],18.7 µM (active)
NC(=O)c1ccc(I)c([N+](=O)[O-])c1,Potency,[1],23.5 µM (active)
same,viability,[2],102%
same,Potency,[4],18.7 µM (active)
same,Potency,[6],20.9 µM (active)
COc1cc2c(cc1OC)CN(CCc1ccc(NC(=O)c3cccc4c(=O)c5cccc(OC)c5[nH]c34)cc1)CC2,Potency,[1],16.6 µM (active)
same,Potency,[8],9.35 µM (active)
same,Potency,[5],inactive
same,Potency,[6],20.9 µM (active)
Cc1[nH]c(=O)c(C#N)cc1-c1ccncc1,Potency,[1],16.6 µM (active)
same,viability,[2],106%
same,Potency,[3],5.9 µM (active)
same,Potency,[6],11.8 µM (active)
same,Potency,[7],7.43 µM (active)
Cc1cc2c(F)c(Oc3ncnn4cc(OC[C@@H](C)O)c(C)c34)ccc2[nH]1,Potency,[1],20.9 µM (active)
same,Potency,[8],23.5 µM (active)
same,Potency,[3],0.743 µM (active)
Nc1nc2[nH]cc(CCc3ccc(C(=O)N[C@@H](CCC(=O)O)C(=O)O)cc3)c2c(=O)[nH]1,Potency,[1],2.96 µM (active)
same,Potency,[2],5.26 µM (active)
same,Potency,[3],inactive
same,Potency,[4],inactive
same,Potency,[6],inactive
OC(CN1CCC(Cc2ccc(F)cc2)CC1)c1ccc(Cl)cc1 (stereo not drawn),Potency,[1],inactive
same,Potency,[3],inactive
same,Potency,[4],inactive
same,Potency,[6],inactive
c1ccc(-c2nn3c(c2-c2ccnc4cc(OCCN5CCOCC5)ccc24)CCC3)nc1,Potency,[1],inactive
same,Potency,[3],inactive
same,Potency,[6],10.5 µM (active)
COc1cc(Nc2ncc3c(n2)-c2ccc(Cl)cc2C(c2c(F)cccc2OC)=NC3)ccc1C(=O)O,viability,[2],78.9%
same,Potency,[8],inactive
CCn1c(-c2nonc2N)nc2cnc(Oc3cccc(NC(=O)c4ccc(OCCN5CCOCC5)cc4)c3)cc21,Potency,[1],16.6 µM (active)
same,Potency,[3],20.9 µM (active)
same,Potency,[5],8.33 µM (active)
same,Potency,[6],10.5 µM (active)
Nc1nc2ccc(OC(F)(F)F)cc2s1,Potency,[8],inactive
same,Potency,[3],inactive
same,Potency,[5],18.7 µM (active)
same,Potency,[6],inactive
CCC(=O)N[C@H]1CC[C@H](C(=O)N(C)c2ccc(-c3nc4ccccc4o3)cc2)C1,viability,[2],132%
same,Potency,[3],8.33 µM (active)
same,Potency,[4],6.62 µM (active)
same,Potency,[6],13.2 µM (active)
